Experimental findings from PubChem BioAssay AID504375 (National Center for Advancing Translational Sciences (NCATS), 2011) are described below.

Hit rate of the full screen: of about 1,600 compounds, about 25 (2%) were called active. About 7% were inconclusive and are not listed. This is one part of a sample in which actives are shown more often than they occur. Calls follow the shape of the dose curve; as a rule, active = well fitted inhibition curve with a large enough effect; inconclusive = small, poorly fitted or top-dose-only effect, or effect the other way; inactive = no such curve, though single readings can be large or run the other way.
% is scaled to controls: 0 for no effect and ±100 for the full control effect; potency is read from the fitted curve at half-maximal effect.

Sequence of Runt-related transcription factor 1 (Homo sapiens) + Core-binding factor subunit beta (Homo sapiens) (Q01196 whole entry, looked up): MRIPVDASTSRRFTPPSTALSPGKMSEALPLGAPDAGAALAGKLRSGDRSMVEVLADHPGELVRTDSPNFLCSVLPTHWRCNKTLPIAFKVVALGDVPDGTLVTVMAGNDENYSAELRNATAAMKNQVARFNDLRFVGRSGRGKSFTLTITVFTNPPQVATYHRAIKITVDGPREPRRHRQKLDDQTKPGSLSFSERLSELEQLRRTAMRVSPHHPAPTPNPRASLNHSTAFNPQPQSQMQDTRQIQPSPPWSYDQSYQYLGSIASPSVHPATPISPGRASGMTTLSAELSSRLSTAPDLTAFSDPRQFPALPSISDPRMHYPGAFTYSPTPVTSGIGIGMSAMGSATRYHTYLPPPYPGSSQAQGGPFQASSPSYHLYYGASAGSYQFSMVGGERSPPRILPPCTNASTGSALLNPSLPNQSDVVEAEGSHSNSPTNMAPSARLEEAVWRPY
Sequence of Runt-related transcription factor 1 (Homo sapiens) + Core-binding factor subunit beta (Homo sapiens) (Q13951 whole entry, looked up): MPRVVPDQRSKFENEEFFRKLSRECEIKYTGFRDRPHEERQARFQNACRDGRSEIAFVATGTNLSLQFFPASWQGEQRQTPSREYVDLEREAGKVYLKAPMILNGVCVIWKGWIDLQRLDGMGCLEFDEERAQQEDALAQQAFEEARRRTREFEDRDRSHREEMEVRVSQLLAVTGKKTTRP

The assay concerns the target Runt-related transcription factor 1 (Homo sapiens) + Core-binding factor subunit beta (Homo sapiens) (UniProt Q01196+Q13951). Kind of assay: qHTS Assay for Compounds Blocking the Interaction Between CBF-beta and RUNX1 for the Treatment of Acute Myeloid Leukemia: Hit Validation with Orthogonal Assay. Conditions: CBFbeta-RUNX1 binding orthogonal assay, biochemical; series mostly up to 41 µM; activity change, negative = inhibition: at the top concentration. From the text: NIH Chemical Genomics Center [NCGC]
NIH Molecular Libraries Probe Production centers Network [MLPCN]
Assay Submitter (PI): Paul Liu
Core Binding Factor (CBF) abnormalities are associated with 20-25% of all acute myeloid leukemias (AML), of which 5-10% are further sub classified as acute myelomonocytic leukemia with eosinophilia, also known as M4Eo in the FAB classification scheme. This subtype of leukemia is usually associated with chromosome 16 inversion (p13:q22). Chromosome 16 inversion results in formation of the fusion oncogene CBFB-MYH11, which encodes the fusion protein CBF-beta-SMMHC.
It has been hypothesized that the interference of CBF-beta and RUNX1 binding could have therapeutic implications for patients with CBF mediated leukemias. We developed a CBF-beta and RUNX1 binding assay in AlphaScreenTM format and optimized it for high throughput screening to search for inhibitors. The goal of this project is to screen MLPCN's compound collection (MLSMR) for identifying the inhibitors of the interaction between CBF-beta and RUNX1 proteins as research probes. If these probes work well in the animal models, the ultimate goal of this project is to development a new drug treatment for this disease.
This assay can not be used to assess how apparent inhibitors interfere with protein binding, and whether inhibitors specifically bind to either protein. Disruption of this protein-protein interaction, through any mechanism, is the intended target activity.
The present data set was run to confirm the activity of hits from the primary screen using an orthogonal assay technology for measuring protein-protein interaction disruption.
A TR-FRET (time resolved fluorescence resonance energy transfer) assay was performed using the same assay buffer, protein concentrations and incubation times as described previously in the AlphaScreen assay, except that terbium (Tb+) labeled anti-his-antibody and XL665 linked streptavidin were used to capture the binding signal. The Tb+ labeled anti-his-antibody captures His(6)-CBF and XL665 linked streptavidin binds to biotin-RUNX1. The binding of RUNX1 to CBFbrings Tb+ and XL665 to proximity resulting in a TR-FRET signal. Briefly, in a white 384-well plate, 10 µl/well of mixture of biotin-RUNX1 and His(6)-CBFwere incubated with 10 µl/well buffer (positive control) or 10 µl/well compounds (negative control) for 20 min followed by an addition of 10 µl/well of Tb+ labeled anti-his(6)-antibody and XL665 linked streptavidin. After 90 min of incubation in the dark, the assay plate was measured in the Envision plate reader using TR-FRET detection mode. For the 1536-well plate format, 3 µl/well mixture of biotin-RUNX1 and His(6)-CBF (30 nM per protein) was incubated with 23 nl/well compound (dissolved in 100% DMSO) or the equivalent DMSO concentration (positive control) for 30 min followed by the addition of 1 µl/well of 0.44 ng Tb+ labeled anti-his(6)-antibody and 5 nM streptavodin-XL665. After 90 min of incubation, the assay plate was measured in the Envision plate reader.
The TR-FRET assay for detecting interaction between HIV-I Tat and […] was similarly performed with the recombinant full-length HIV-I Tat CLADE B and HIV-I Tat Biotin conjugated proteins supplied by Diatheva (Fano, Italy). Briefly, the His-CBF and Biotin-RUNX1 complex at a working concentration of 83.3 nM per protein were pre-incubated in assay buffer for 10 minutes on ice. Then HIV-I Tat or unlabeled CBF were added to reach final concentrations (Supplementary Figure 4b) and incubated for 5 minutes. Finally anti-His antibody and streptavidin-XL665 at a final concentration of 2.2 ng and 5 nM, respectively, were added to the plate, which was incubated for 1 hr prior to reading on the PerkinElmer Envision plate reader.
Keywords: MLSMR, MLPCN, NIH Roadmap, qHTS, NCGC, Core binding factor, CBF, CBF-beta, Acute myeloid leukemia
(In qHTS, concentration-response curves come from the screen itself.)
Regarding `NC(Cc1cc(O)c(O)cc1O)C(=O)O` (stereo not given), the Potency was 10 µM (active).

On to `Cc1cc(OC(=O)N(C)C)nc2c1c(C)nn2C`, for which the “activity change, negative = inhibition” value is -8.88% (inactive). On to `CCC(=Nc1cccc(C(F)(F)F)c1)c1c(O)n(C)c(=O)n(C)c1=O`, for which the “activity change, negative = inhibition” value was 5.85% (inactive).

Turning to `CCC(=NCc1cccnc1)c1c(O)n(-c2ccccc2C)c(=O)[nH]c1=O`, the “activity change, negative = inhibition” value is -2.88% (inactive). The same measure, in the same setting: as for `COC1C(OC(=O)c2ccc(C)[nH]2)C(O)C(Oc2ccc3c(O)c(NC(=O)c4ccc(O)c(CC=C(C)C)c4)c(=O)oc3c2Cl)OC1(C)C` (stereo not given), the figure is 4.43% (inactive). Consider `O=c1[nH]c(=S)n(-c2ccccc2)c(O)c1C=NCc1ccccn1`, for which the “activity change, negative = inhibition” value is 1.8% (inactive). `CC1CN=C(Nc2ccc(F)c(Cl)c2)S1` (stereo not given): the “activity change, negative = inhibition” value is 6.88% (inactive). As to `CC(C)[C@@]1(NC(=O)[C@H]2CC3c4cccc5[nH]cc(c45)C[C@H]3N(C)C2)O[C@@]2(O)C3CCCN3C(=O)[C@@H](Cc3ccccc3)N2C1=O` (stereo not given in full), the “activity change, negative = inhibition” value was 9.43% (inactive). Consider `CN(N=O)c1ccc(O)c(O)c1`, for which the Potency was 2.51 µM (active).

As to `O=C(O)CCCCC1SCC2NC(=O)NC21` (stereo not given), the Potency was 0.02 µM (active).

For the molecule `Cn1c(O)c(/C=N/N2CCOCC2)c(=O)[nH]c1=S`, the “activity change, negative = inhibition” value is -13.8% (inactive).

Consider `CCCCc1ccc(C(=O)O)nc1`, for which the “activity change, negative = inhibition” value was -1.88% [at 82.4 µM] (inactive). Turning to `Cc1onc(-c2c(Cl)cccc2Cl)c1C(=O)Nc1ccc2c(C(F)(F)F)cc(=O)oc2c1`, the “activity change, negative = inhibition” value is 1.55% (inactive). For the molecule `O=C(O)CN1C(=O)CN=C(c2ccccn2)c2cc(Cl)ccc21`, the “activity change, negative = inhibition” value was 6.91% (inactive).

Turning to `CN(N=O)c1cc(O)ccc1O`, the “activity change, negative = inhibition” value is 20.1% [at 82.4 µM] (inactive).
